According to PubChem BioAssay (NCI):
About 79,000 compounds went through this panel and 15% of them were active in at least one assay; those are over-represented in the sample as a whole. Activity calls are given as the source filed them. Cut-off read from the data, not from the text of the source: active = growth inhibition above about 70%; inactive = the rest.

Assay: NCI Yeast Anticancer Drug Screen. Data for the mlh1 strain (AID 171);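 note: 0% = growth of vehicle-treated control cultures of the same strain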
Conditions: S. cerevisiae mlh1 strain growth inhibition, stronger effect = higher value
Protocol: Growth inhibition of yeast strains with defined genetic alterations is measured as a screen for potential anti-cancer activity. Selected strains with alterations in DNA damage repair or cell cycle control were exposed to compounds and growth inhibition was measured relative to vehicle treated controls. The strain used in this assay is mlh1

SMILES | growth inhibition (at 1.2 µM) | growth inhibition (at 3.7 µM) | growth inhibition (at 11.0 µM) | growth inhibition (at 33.0 µM) | growth inhibition (at 100.0 µM)
Oc1ccc(O)c(Cc2ccccc2)c1 | 9% (inactive) | 22% (inactive) | 47% (inactive) | 89% (active) | 98% (active)
Cc1ccc(S/C(=C\C(=O)O)c2ccccc2)cc1 | -6% (inactive) | 0% (inactive) | 6% (inactive) | 20% (inactive) | 38% (inactive)
c1ccc2c(OCC3CO3)cccc2c1 (stereo not given) | 0% (inactive) | 1% (inactive) | 5% (inactive) | 10% (inactive) | 40% (inactive)
CN(C)Cc1cc(N=Nc2ccc(Cl)cc2)ccc1OC(=O)c1ccccc1 | 2% (inactive) | 2% (inactive) | 4% (inactive) | 31% (inactive) | 67% (inactive)
CCOC1=C/C(=N\Nc2ccc([N+](=O)[O-])cc2)CCC1 | 0% (inactive) | 5% (inactive) | 11% (inactive) | 17% (inactive) | 7% (inactive)
Cc1cc2cc3cc(C)c(N)cc3nc2cc1N | -10% (inactive) | 3% (inactive) | 24% (inactive) | 79% (active) | 95% (active)
O=C1NC(=O)c2ccc([N+](=O)[O-])c3cccc1c23 | 32% (inactive) | 28% (inactive) | 41% (inactive) | 65% (inactive) | 75% (active)
COc1ccc(C(=O)c2ccccc2C(=O)c2ccccc2OC)cc1 | 1% (inactive) | -2% (inactive) | -1% (inactive) | 4% (inactive) | 15% (inactive)
